# Experimental data taken from PubChem BioAssay AID588342 (National Center for Advancing Translational Sciences (NCATS), 2011).
# In all, about 360,000 compounds went through this assay and about 25,000 (6.9%) were called active. Not shown: some 9% with an inconclusive outcome. Calls come from the whole dose curve; as a rule, active = well fitted inhibition curve with a large enough effect; inconclusive = small, poorly fitted or top-dose-only effect; inactive = flat fitted curve, though single readings scatter. What follows is part of a selection rich in actives, with near analogues and random picks from the rest.
# Biological target: Luciferin 4-monooxygenase (Photinus pyralis) (UniProt P08659)
# Sequence (P08659 whole entry, looked up): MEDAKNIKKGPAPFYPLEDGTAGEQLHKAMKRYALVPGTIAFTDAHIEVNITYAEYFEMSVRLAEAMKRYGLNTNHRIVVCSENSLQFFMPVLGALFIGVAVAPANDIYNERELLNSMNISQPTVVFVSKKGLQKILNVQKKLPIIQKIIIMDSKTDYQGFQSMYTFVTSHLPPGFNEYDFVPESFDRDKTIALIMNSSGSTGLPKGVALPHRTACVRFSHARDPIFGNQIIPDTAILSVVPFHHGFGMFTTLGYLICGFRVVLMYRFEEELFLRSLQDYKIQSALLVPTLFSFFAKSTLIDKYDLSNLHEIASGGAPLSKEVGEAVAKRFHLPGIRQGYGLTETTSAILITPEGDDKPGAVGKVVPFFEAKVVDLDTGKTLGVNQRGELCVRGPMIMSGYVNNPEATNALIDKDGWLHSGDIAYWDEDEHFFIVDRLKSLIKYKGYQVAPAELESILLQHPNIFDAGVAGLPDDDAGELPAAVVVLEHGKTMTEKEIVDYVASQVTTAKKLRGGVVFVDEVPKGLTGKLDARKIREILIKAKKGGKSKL
# Test: qHTS profiling assay for firefly luciferase inhibitor/activator using purifed enzyme and Km concentrations of substrates (counterscreen for miR-21 project); note: nearly all actives have a fitted effect of over 55% in size;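 for activity change, negative = inhibition: plate controls were vehicle for no effect and reference inhibitor for full effect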
# Conditions: purified FLuc, luminescence inhibition; series mostly up to 57.5 µM; activity change, negative = inhibition: at the top concentration
# Summary of the method: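 Purified P. pyralis luciferase (10nM final) with 10uM D-luciferin and 10uM ATP (Km levels) in 50mM Tris acetate pH 7.5, 10mM Mg acetate, 0.01% Tween-20, 0.05% BSA; qHTS 6-point titration, ~60 µM downward; luminescence read.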
# Potency is the fitted concentration of half-maximal effect.
Structure (SMILES),"activity change, negative = inhibition",Potency
Cc1ccccc1NC(=O)CSc1nc2ccc(Nc3nc(N4CCOCC4)nc(N4CCOCC4)n3)cc2s1,0.0802% (inactive),–
Cc1ccccc1Nc1scc(-c2ccc(Br)cc2)[n+]1-c1ccccc1C,-1.41% (inactive),–
Cc1ccc(N(CC(=O)NCC(C)c2ccccc2)S(=O)(=O)N(C)C)cc1 (stereo not given),-1.89% (inactive),–
Cc1ccnc(N2C(=O)c3ccc([N+](=O)[O-])cc3C2=O)c1,-0.44% (inactive),–
COc1ccc2c(c1)C=C(C(=O)NCc1cc(Br)ccc1OC)CO2,-6.57% (inactive),–
COc1ccc(/C=N/Nc2ccccc2C(=O)O)cc1,–,0.151 µM (active)
CCCC12CN3CC(C)(CN(C1)C3c1ccccc1Cl)C2=O (stereo not given),-2.81% (inactive),–
CCn1c(SCC(=O)N/N=C/c2ccncc2)nc2ccccc21,-2.42% (inactive),–
CN1CCN(c2ccc(NC(=O)c3ccc4c(c3)OCCO4)cc2Cl)CC1,–,4.78 µM (active)
Cc1c(C)n2c(SCC(=O)N3CCCC3)nnc2[nH]c1=O,-1.87% (inactive),–
Cc1ccccc1NC(=O)CN1C(=O)C(C)(C)c2ccccc21,-0.294% (inactive),–
CCCN1CCN(CCCNC(=O)Cn2nc(CC)n3c(cc4occc43)c2=O)CC1,-5.38% (inactive),–
O=C(NCc1ccccn1)C1CCN(S(=O)(=O)c2ccc(Br)cc2)CC1,-0.607% (inactive),–
O=C(NCc1ccncc1)c1cccc(NS(=O)(=O)c2ccc(F)c(F)c2)c1,11.6% (inactive),–
O=C(CSc1cn(CC(=O)N2CCOCC2)c2ccccc12)Nc1ccccc1,-4.95% (inactive),–
CCOC(=O)c1cc2c(nc1NC(=S)Nc1ccccc1)CC(C)(CC)OC2 (stereo not given),1.94% (inactive),–
CCCNC(=O)c1ccccc1NC(=O)CSCc1ccc(OC)cc1,0.71% (inactive),–
CCCNC(=O)CCc1c(C)nc2c(c(C)nn2-c2ccc(C)cc2)c1C,-1.39% (inactive),–
COc1cc(C(F)(F)F)nc2c(Br)c(C(C)(C)C)nn12,-4.91% (inactive),–
Cc1cc2nn(-c3ccc(Cl)cc3)nc2cc1NC(=O)C(C)C,–,0.379 µM (active)
COc1ccc(NC(=O)N2CCCC2C(=O)NCc2ccccc2Cl)cc1 (stereo not given),-4.96% (inactive),–
Cc1cccc(-n2cnc(C(=O)NNC(=S)Nc3ccccc3)c2)n1,-17.5% (inactive),–
CCN(CC)CCCSc1nc2ccccc2s1,-18.5% (inactive),–
COc1ccccc1N1CCN(C(=O)C2CCN(S(=O)(=O)c3c(C)noc3/C=C/c3ccc(C)cc3)CC2)CC1,-0.999% (inactive),–
Cc1ccccc1C(=O)NC(=S)Nc1ccc(N2CCN(C(=O)c3ccccc3)CC2)cc1,2.99% (inactive),–

Structure (SMILES),"activity change, negative = inhibition",Potency
COc1cccc(CNC(=O)C(=O)NCC(c2cccs2)S(=O)(=O)c2ccccc2)c1 (stereo not given),-0.915% (inactive),–
CN1CCN(C(=O)/C(=C\c2ccc3c(c2)OCO3)NC(=O)c2cccs2)CC1,0.0977% (inactive),–
CCOc1ccc(S(=O)(=O)c2cn(Cc3ccccc3)c3ccc(OCC)cc3c2=O)cc1,0.46% (inactive),–
O=c1oc2ccccc2cc1-c1csc(Nc2ccc(O)cc2)n1,–,5.36 µM (active)
CCOC(=O)C1CCCN(C(=O)c2ccc(C)c(S(=O)(=O)N3CCCCC3)c2)C1 (stereo not given),-3.18% (inactive),–
CC(C)(C)c1ccc(C(=O)CSc2ncn[nH]2)cc1,–,4.78 µM (active)
COc1ccc(N(CC(=O)NC(C)(C)C)C(=O)c2ccco2)cc1,1.44% (inactive),–
O=[N+]([O-])c1cc(Br)c(O)c(/C=N/Nc2nc3ccccc3s2)c1,–,19 µM (active)
COc1cc(C2C(C(=O)c3sc(C)nc3C)=C(O)C(=O)N2CCN(C)C)cc(OC)c1OC (stereo not given),-2.01% (inactive),–
Cc1ccc(-c2cn3c(n2)sc2cc(C(=O)NCc4cccs4)ccc23)c(C)c1,0.0935% (inactive),–
CCOc1ccc(NC(=O)CC(Cc2ccc(Cl)cc2)C(=O)O)cc1 (stereo not given),6.23% (inactive),–
Cc1ccc(-n2c(C)cc(C(=O)CN3C(=O)C(=O)N(C4CCCC4)C3=O)c2C)cc1,-14.7% (inactive),–
Cc1ccc2c(c1)C(O)(CC(=O)c1cccnc1)C(=O)N2 (stereo not given),0.816% (inactive),–
CC1Cc2ccccc2N1S(=O)(=O)c1cccc(C(=O)NCC(c2ccco2)N2CCCC2)c1 (stereo not given),-0.976% (inactive),–
Cc1cccc(NC(=O)c2nnn(CC(=O)Nc3ccc(C(C)C)cc3)c2N)c1C,1.34% (inactive),–
O=C(COC(=O)CCCNC(=O)c1ccc(Cl)cc1)Nc1cc(Cl)ccc1Cl,–,16.9 µM (active)
Cc1nn(C(=O)c2ccoc2C)c(N)c1-c1ccccc1,–,10.7 µM (active)
N#Cc1ccccc1NC(=O)c1cccc(COc2ccc(Cl)cc2Cl)c1,–,13.5 µM (active)
CCCCn1c(N)c(N(CCC(C)C)C(=O)COC(=O)c2cccnc2OCC)c(=O)[nH]c1=O,-0.738% (inactive),–
O=C(CSc1nc(-c2ccccc2)cs1)Nc1cccc([N+](=O)[O-])c1,–,10.7 µM (active)
CNC(=O)c1sc(NCc2ccccc2OC)nc1C,-3.58% (inactive),–
Cc1cccc(NC(=O)c2cccc(S(=O)(=O)N3CCCC3)c2)n1,-5.53% (inactive),–
Cc1ccc(NC(=O)c2cc(S(=O)(=O)NCCC3=CCCCC3)ccc2F)cc1C,-8.28% (inactive),–
O=C(Cc1nc2ccccc2[nH]c1=O)c1ccc(Cl)cc1,–,0.757 µM (active)
Cc1nn(CC(=O)Nc2ccc3c(c2)nc(CN2CCCCC2)n3C)c(=O)c2ccccc12,3.59% (inactive),–
